VACV Venus inh: qHTS for Stage-Specific Inhibitors of Vaccinia Orthopoxvirus: Venus Reporter Primary qHTS; Vaccinia virus Venus reporter expression, fluorescence; Potency, µM (titrated, usually from 36.5 µM), actives largely listed as inhibitors; 0.46% of 330,000 active; calls by dose curve; tested in A549 cells; also: nearly all actives have a fitted effect of over 30% in size
VACV mCherry inh: qHTS for Stage-Specific Inhibitors of Vaccinia Orthopoxvirus: mCherry Reporter Primary qHTS | Potency, µM (top dose mostly 36.5 µM), actives largely listed as inhibitors | Vaccinia virus mCherry reporter infection, fluorescence | AID 720579, 2013 | 0.63% of 310,000 active; calls by dose curve; tested in A549 cells; also: nearly all actives have a fitted effect of over 35% in size
MARV entry inh: qHTS for inhibitors of binding or entry into cells for Marburg Virus | Marburg virus pseudotyped entry inhibition, cell reporter | Potency, µM (titrated, usually from 37.8 µM), usual class: inhibitors | 1.8% of 300,000 active; calls by dose curve; tested in HEK293 cells
Lassa entry inh: qHTS for Inhibitors of binding or entry into cells for Lassa Virus; Lassa virus pseudotype entry inhibition, cell reporter; Potency, µM (titrated, usually from 37.9 µM), actives largely listed as inhibitors; 1.2% of 300,000 active; calls by dose curve; tested in HEK293 cells; also: nearly all actives have a fitted effect of over 50% in size
Large screens that a line does not name were inactive; ! = not active in a repeat. Most compounds without a hit are left out; they make up all but 2.5% or so of the library.

COc1ccc(-n2nnc3c(=O)n(Cc4cc(C)ccc4C)cnc32)cc1	Lassa entry inh 1.2µM
COc1cc(CN2CCc3nnc(C(NS(C)(=O)=O)C(C)C)n3CC2)ccc1F (stereo not given)	none (no result: MARV entry inh, Lassa entry inh)
CCN1c2ccccc2NC2N=C(OC)C(c3ccccc3)C21 (stereo not given)	VACV Venus inh inconclusive, VACV mCherry inh inconclusive, MARV entry inh 23.1µM
O=C(CSc1nnc(-c2ccccc2Cl)o1)N1CCCC1	MARV entry inh inconclusive, Lassa entry inh 2.82µM
OCC1CCCN(c2nc3cc4c(cc3cc2CNCc2cccc(C(F)(F)F)c2)OCO4)C1 (stereo not given)	none (no result: MARV entry inh, Lassa entry inh)
Cc1cc(CNC(=O)c2cnn(-c3ncc4c(n3)-c3ccccc3CC4)c2C2CC2)on1	none (no result: MARV entry inh, Lassa entry inh)
COc1ccc(OC)c(C2C=C(c3ccc(C)c(C)c3)Nc3nnnn32)c1 (stereo not given)	VACV Venus inh inconclusive, MARV entry inh inconclusive, Lassa entry inh 5.01µM (no result: VACV mCherry inh)
COc1ccccc1-c1ccc(C(=O)NCCN2CCOCC2)c(N2CCN(c3ccccc3F)CC2)n1	none (no result: MARV entry inh, Lassa entry inh)
CC(C)Cn1c(N)c(C(=O)COC(=O)c2ccc(O)cc2)c(=O)n(C)c1=O	none (no result: MARV entry inh, Lassa entry inh)
O=C(CSc1nnc2scc(-c3ccccc3)n12)Nc1nsc(-c2ccccc2)n1	MARV entry inh 20.6µM! (no result: VACV Venus inh, VACV mCherry inh)
CCN1C(=NCc2ccc3c(c2)OCO3)NC(c2ccccc2)C(C(=O)OC)=C1C (stereo not given)	none (no result: VACV Venus inh, VACV mCherry inh, Lassa entry inh)
O=C1N[C@H](Cc2ccccc2)COC(=O)[C@H](Cc2ccc(F)cc2)CC/C=C/C[C@@H]1CC(=O)N(CCO)Cc1ccccc1	VACV Venus inh inconclusive, VACV mCherry inh 28µM (no result: MARV entry inh, Lassa entry inh)
CC1(C)CN(C2CCCCC2)C(=O)[C@@H]1CC(=O)Nc1ccccc1	none (no result: VACV Venus inh, VACV mCherry inh, MARV entry inh)
C#CCN1C(=O)[C@]2(O[C@H](C)CC3=CCCC32)c2c(Br)cccc21 (stereo not given in full)	Lassa entry inh inconclusive (no result: VACV Venus inh, VACV mCherry inh)
CN(C)S(=O)(=O)c1cccc(NC(=O)Cc2ccc(Cl)cc2)c1	Lassa entry inh 12.6µM
Cc1ccc(OC(=O)C2c3ccccc3Oc3ccccc32)cc1C	MARV entry inh inconclusive, Lassa entry inh 18.4µM (no result: VACV Venus inh, VACV mCherry inh)
Oc1ccc(/C=N/Nc2nc(-c3ccc(Cl)cc3)cc(C(F)(F)F)n2)cc1	VACV Venus inh 11.2µM, VACV mCherry inh 11.2µM, MARV entry inh 11.2µM, Lassa entry inh inconclusive
Cc1ccc(/C=C(\C#N)c2nn(-c3ccccc3)c(N)c2C#N)cc1	VACV Venus inh inconclusive, VACV mCherry inh 10µM, Lassa entry inh inconclusive
COC(=O)c1ccc2c(=O)[nH]c(CCl)nc2c1	MARV entry inh 13µM, Lassa entry inh inconclusive
CCN(CC)c1nc(-c2ccc(C(C)(C)C)cc2)nc2ccccc12	Lassa entry inh 13µM (no result: MARV entry inh)
O=C(COc1ccc([N+](=O)[O-])cc1)Nc1nc(-c2ccccn2)cs1	VACV Venus inh inconclusive, VACV mCherry inh 5.62µM, MARV entry inh inconclusive, Lassa entry inh inconclusive
Cc1ccc(CN2CCC(c3nc4ccc(Cl)cc4[nH]3)CC2)cc1	VACV Venus inh inconclusive, MARV entry inh 4.11µM, Lassa entry inh inconclusive
CCOC(=O)c1ccc(NC(=O)C2(c3ccc(OC)cc3)CCCC2)cc1	MARV entry inh inconclusive, Lassa entry inh 11µM (no result: VACV mCherry inh)
CCCc1nc(SCC(=O)Nc2ccc(N3CCOCC3)cc2)c2ccccc2n1	MARV entry inh 0.71µM
CN1CC=C2C(C#N)=C(N)C(C#N)(C#N)[C@H](c3ccoc3)[C@H]2C1	none
CCCN1C(=O)C(C#N)C(C)=CC1C (stereo not given)	none (no result: VACV Venus inh, VACV mCherry inh, Lassa entry inh)
O=C(O)c1ccc(NC(=S)NC(=O)c2ccc3ccccc3c2)cc1	none
Cc1[nH]c2c(ccc3ccccc32)c1C1C(CCN)C1(C)C (stereo not given)	MARV entry inh 26µM, Lassa entry inh inconclusive (no result: VACV Venus inh, VACV mCherry inh)
Cc1ccccc1CNC(=O)C(=O)NCCC1CCCCN1S(=O)(=O)c1cccs1 (stereo not given)	VACV Venus inh inconclusive, MARV entry inh 10µM, Lassa entry inh inconclusive
O=S(=O)(c1ccc(F)cc1)N(CC(O)Cn1c2ccccc2c2ccccc21)c1ccccc1 (stereo not given)	MARV entry inh inconclusive, Lassa entry inh inconclusive
Oc1ccc(Br)cc1-c1cc(-c2ccccc2)n[nH]1	none
N=c1c2c(n(Cc3ccc(Cl)cc3)c3c1CCC3)CCC2	VACV Venus inh inconclusive, MARV entry inh inconclusive, Lassa entry inh inconclusive
CN(C)CCCOc1ccc(C(C)(C)c2ccccc2)cc1	MARV entry inh 13µM, Lassa entry inh inconclusive (no result: VACV Venus inh, VACV mCherry inh)
CCOc1ccccc1CNC(=O)c1cc2oc3ccccc3c2n1CC	MARV entry inh 3.26µM, Lassa entry inh 5.17µM
CN1C2CCC1CC(OC(=O)C(O)c1ccccc1)C2 (stereo not given)	none
